From PubChem
CYP2C9 inhib – blocks human cytochrome P450 2C9. CYP2C9 Supersomes, luciferin-H conversion, luminescence. P11712. inhibition, % at 5 µM. 20% of 96,000 active;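 active = blocking of liver enzyme CYP2C9 beyond about 50% at 5 µM, limit read from the data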
Target sequence (P11712 whole entry, looked up): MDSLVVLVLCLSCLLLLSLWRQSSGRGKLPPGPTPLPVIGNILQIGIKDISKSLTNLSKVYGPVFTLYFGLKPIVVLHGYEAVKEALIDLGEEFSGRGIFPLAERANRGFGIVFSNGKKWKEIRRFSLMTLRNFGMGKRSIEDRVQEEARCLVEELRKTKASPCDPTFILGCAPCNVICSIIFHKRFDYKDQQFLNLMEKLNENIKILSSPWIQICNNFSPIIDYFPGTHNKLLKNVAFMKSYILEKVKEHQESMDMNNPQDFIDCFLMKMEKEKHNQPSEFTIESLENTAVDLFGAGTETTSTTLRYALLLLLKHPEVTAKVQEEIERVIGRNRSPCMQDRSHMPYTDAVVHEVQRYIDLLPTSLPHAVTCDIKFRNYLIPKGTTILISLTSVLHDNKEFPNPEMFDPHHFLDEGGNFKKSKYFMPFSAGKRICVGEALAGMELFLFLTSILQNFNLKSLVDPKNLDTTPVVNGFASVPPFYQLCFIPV
CYP2C9 activ – activators of human CYP2C9. P11712. recombinant CYP2C9, luciferin-H conversion, luminescence; active compounds read high; factor 1 = untreated enzyme, 0 = blocked. activation factor at 5 µM. 1.4% of 96,000 active;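 active = activation factor of 2 or more for CYP2C9 at a 5 µM dose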
CYP2C19 activ – increases human CYP2C19 enzyme activity; 96,000 tested, under 10 active; activation factor at 5 µM; P33261; recombinant CYP2C19, luciferin-H EGE luminescence; active compounds read high; 0 = fully inhibited enzyme, 1 = untreated enzyme;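 active = activation factor of at least 2 at 5 µM in the primary screen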
CYP2C19 inh – inhibitors of human CYP2C19; P33261; inhibition, % at 5 µM; CYP2C19 Supersomes, luciferin-H EGE luminescence, 30 min; 21% of 96,000 active;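 active = CYP2C19 inhibition above a set limit at 5 µM in the primary screen, cut at about 50% in these data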
EphB4 antag – antagonists of human EphB4-ephrin-B2 interaction; 0.15% of 97,000 active; inhibition, % at 7 µM; EphB4 LBD / TNYL-RAW-Alexa532 peptide, fluorescence polarization; P54760; AID 720;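 active = inhibition above the screen-wide mean inhibition plus 3 SD, cut at about 15% in these data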
A number is an active result; – = inactive; · = no result shown. This is a sample that favours compounds with a hit; in the whole collection about 27% have one here.

SMILES	CYP2C9 inhib	CYP2C9 activ	CYP2C19 activ	CYP2C19 inh	EphB4 antag
CCOC(=O)C1C(=O)C=C(N2CCOCC2)CC1c1cccc(OC)c1 (stereo not given)	–	–	–	–	–
CCn1c(-c2cc(-c3cc(OC)ccc3OC)nc3ccccc23)n[nH]c1=S	97	–	–	88	–
COc1cccc(N(CC(=O)N2CCN(c3ccccc3OC)CC2)S(C)(=O)=O)c1	–	–	–	–	–
N#C/C(=C\c1ccc[nH]1)S(=O)(=O)c1ccccc1	–	5.5	–	–	–
CC(=O)N1CCc2cc(S(=O)(=O)NCCC(=O)Nc3ccc4c(c3)OCCO4)ccc21	–	–	–	–	·
COc1ccc(CNC(=O)COC(=O)c2cc(-c3cccs3)nc3ccccc23)cc1OC	74.8	–	–	–	–
CC1CCCN(C(=O)c2ccc(CNc3c(N4CCCCC4)c(=O)c3=O)cc2)C1 (stereo not given)	–	–	–	–	–
Nc1nc(CN2CCN(c3ccccc3)CC2)nc(N2CCCc3ccccc32)n1	60	–	–	62	–
CCOC(=O)c1ccc(NC(=O)CN(C)S(=O)(=O)c2ccc(OC)cc2)cc1	–	–	–	–	–
COc1ccc(-c2cc(-c3ccc(Br)cc3)nc3ncnn23)cc1OC	55	–	–	–	–
CCCCn1c(=O)n(C)c(=O)c2c3c(sc21)COC(C)(C)C3	–	–	–	–	–
Cc1cc(C)nc(SCCS(=O)(=O)Cc2ccccc2)n1	–	–	–	83	–
CC(C)OC(=O)c1nnn(-c2nonc2N)c1CN1CCCCCC1	–	–	–	–	–
COc1cc(-c2nnc(Sc3ccc(C(F)(F)F)cc3[N+](=O)[O-])o2)cc(OC)c1OC	–	–	–	–	–
CCOCCCNC(=O)c1ccc(Br)cc1	–	–	–	–	–
COc1cccc(CNC(=O)CCS(=O)(=O)c2cccc3nonc23)c1	–	–	–	–	·
Cc1noc(C)c1S(=O)(=O)Nc1ccc(C(=O)N2CCN(c3cccc(Cl)c3)CC2)cc1	79.4	–	–	–	–
Cc1ccccc1-n1c(SCC(N)=O)nc2sc(-c3ccccc3)cc2c1=O	84.1	–	–	62.7	–
O=C(Nc1ccc(N2CCN(C(=O)c3ccccc3)CC2)c(Cl)c1)c1ccc(Br)o1	51	–	–	–	–
O=C(CN1CCCCCC1)N1c2ccccc2C=Cc2ccccc21	–	–	–	51.2	–
CC(C)CCOP(=O)(c1ccc(N(C)C)cc1)C(O)c1ccccn1 (stereo not given)	–	–	–	80	–
Cc1ccc(S(=O)(=O)N2CC(O)CC2C(=O)Nc2ccc3c(c2)CCC3)cc1 (stereo not given)	–	–	–	–	–
NC(=O)c1noc(C(=O)N(CC(=O)NC2CCCC2)Cc2ccc3c(c2)OCO3)c1N	·	·	·	·	–
CS(=O)(=O)c1ccc(-c2nn[nH]n2)cc1	–	–	–	–	–
COc1ccc(COn2c(=O)c(C)[n+]([O-])c3ccccc32)cc1OC	74.5	–	–	51.8	–
SMILES	CYP2C9 inhib	CYP2C9 activ	CYP2C19 activ	CYP2C19 inh	EphB4 antag
O=C(NCc1ccco1)c1cnn2c1NC(c1ccccc1)CC2C(F)(F)F (stereo not given)	82.6	–	–	–	–
Clc1ccc(-c2cc(CSc3cccc(Cl)c3)on2)cc1	–	–	–	75	–
CCOC(=O)Cn1c(=O)oc2cc(S(=O)(=O)NCCCc3ccccc3)ccc21	68	–	–	–	–
CCn1c(CNC(=O)COc2ccc(C(C)C)cc2)nnc1SCC(=O)Nc1ccccc1F	71	–	–	53	–
CC1Cc2ccccc2N1C(=O)CSc1nnnn1Cc1ccccc1 (stereo not given)	84	–	–	90	·
CN(C)S(=O)(=O)Oc1cccc(C(=O)Nc2ccc(Cl)cc2)c1	68.0	–	–	–	–
CCOc1ccc(C(=O)CN2CCN(S(=O)(=O)c3ccc(Br)cc3)CC2)cc1	–	–	–	–	–
O=[N+]([O-])c1ccc(Oc2cccc(F)c2)c2ccncc12	83	–	–	85	–
CN(C)c1ccc(NC(=O)Cn2ncn3c(cc4ccccc43)c2=O)cc1	–	–	–	–	–
O=C(CNc1cccc(Cl)c1)c1ccc(Cl)cc1	–	–	–	86	–
O=C(Cn1cc2c(n1)CCCC2)N1CCCC1	–	–	–	–	–
Cc1cccc2cc(CN(Cc3cccnc3)C(=O)c3ccccc3F)c(Cl)nc12	55	–	–	68	–
CCCNS(=O)(=O)c1ccc(CCC(=O)N2CCCCC2)cc1	–	–	–	–	–
CC(C(=O)NCC1CCCO1)n1cccc1C(=O)c1ccccc1 (stereo not given)	–	–	–	–	–
CC1CCCCC1NCC(=O)Nc1ccccc1-c1ccccc1 (stereo not given)	·	·	·	·	–
COCCn1cc(C(=O)NCCCN2CCC(C)CC2)c2c3ccccc3n(C)c2c1=O	–	–	–	–	·
O=C(NC(=S)Nc1cc(Cl)ccc1N1CCOCC1)c1ccc(-c2cccc(Cl)c2)o1	–	–	–	–	–
CCC(C)(C(=O)NC1CCCCC1)N(C(=O)c1ccccn1)c1ccc(C)cc1 (stereo not given)	–	–	–	–	–
Cc1n(CC(O)COCc2ccccc2)c2ccccc2[n+]1C (stereo not given)	–	–	–	–	–
OCCN1CCN(C(=S)c2ccc(Cl)cc2)CC1	–	–	–	–	–
Cc1cc(NC(=O)CCC2CCCCC2)no1	·	·	·	·	–
COc1ccc(NC(=O)Nc2ccc(C(=O)N3CCOCC3)cc2)cc1	–	–	–	–	–
CC(C)CC(NS(=O)(=O)c1ccc2c(c1)oc(=O)n2C)C(=O)N1CC=C(c2ccccc2)CC1 (stereo not given)	–	–	–	–	–
CCOC(=O)N1CCN(S(=O)(=O)c2ccc(OC)c(Cl)c2Cl)CC1	–	–	–	99	–
CCCC(c1nnnn1Cc1cccs1)N1CCN(c2ccc(OC)cc2)CC1 (stereo not given)	–	–	–	–	–
SMILES	CYP2C9 inhib	CYP2C9 activ	CYP2C19 activ	CYP2C19 inh	EphB4 antag
C/C(=C\C(=O)c1ccccc1)NCc1ccc(F)cc1	–	–	–	–	–
COc1ccc(NC(=O)CC(C)(C)C)c([N+](=O)[O-])c1	–	–	–	–	–
COc1ccc(/C=N/NC(=O)c2nc(-c3ccccc3)cc(-c3ccccc3)n2)cc1OC	–	–	–	–	–
O=C(O)c1ccc(COc2cccc(CO)c2)cc1	–	–	–	86	–
COC(=O)c1ccc(Cn2cnc3ccccc3c2=O)cc1	–	–	–	67	·
Cc1ccc(-c2nnc(-c3cccc(NC(=O)c4cccs4)c3)o2)cc1	78.2	–	–	55.2	–
CC(=O)N1CCc2cc(S(=O)(=O)NC(Cc3ccccc3)C(=O)NC3CCCCCC3)ccc21 (stereo not given)	53	–	–	–	–
CCOC(=O)N1CCC(NC(=O)C2CCN(c3ccc(N4CCOCC4)nn3)CC2)CC1	–	–	–	–	–
COc1ccc(N(Cc2cc(=O)[nH]c3ccccc23)C(=O)c2ccco2)cc1	63	–	–	–	–
CCn1nc(C)c(NS(=O)(=O)c2ccccc2)c1C	–	–	–	85.0	–
CN(C)c1ccc(NC(=O)CC2NCCNC2=O)cc1 (stereo not given)	–	–	–	–	–
